Screening results as filed in PubChem.
Hits are enriched below; roughly 21% of the tested compounds scored in any of these assays.
ELG1 repair inh = blocks ELG1-dependent DNA repair in HEK293T cells; HEK293T ELG1-luciferase reporter, luminescence, 16 h; DNA damage induced by 5-fluorouridine; 330,000 compounds, 2.3% hits; Potency, µM (doses to about 46.1 µM), for the others: at the top dose activity change, negative = inhibition, actives largely listed as inhibitors; AID 504467; also: potency is read from the fitted curve at half-maximal effect; nearly all actives have a fitted effect of over 55% in size
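Luminescence from the luciferase reporter, measured 30 min after ONE-Glo reagent at room temperature, was the read-out. Beforehand, 2,000 cells per well were exposed for 16 hr at 37 °C to 5-fluorouridine together with compound or vehicle.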
VP16 counter = Gal4-VP16 reporter inhibition counter-screen | Drosophila S2 Gal4-VP16 UAS-luciferase, luminescence, 20 h | Potency, µM (top dose mostly 53.6 µM), for the others: at the top dose activity, negative = inhibition, actives largely listed as inhibitors | 310,000 compounds, 3.5% hits;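 also: Gal4-VP16 expression switched on by copper sulfate through the metallothionein promoter; potency is read from the fitted curve at half-maximal effect; nearly all actives have a fitted effect of over 50% in size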
DT40 TDP1 CPT = DT40-hTDP1 cell growth loss with CPT; chicken DT40 Tdp1-/-;hTDP1 cells + 20 nM CPT, ATP luminescence, 48 h; Potency, µM (doses to about 46.2 µM), inactives show top-dose activity change, negative = growth inhibition, hits mostly inhibitors; 420,000 compounds, 12% hits; also: potency is read from the fitted curve at half-maximal effect; nearly all actives have a fitted effect of over 55% in size
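Chicken DT40 Tdp1-/- cells complemented with human TDP1, 400 cells/well, exposed to compounds plus 20 nM camptothecin for at least 48 h at 37 C; viability read as ATP content by CellTiter-Glo luminescence.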
IL1B secr inh = blocks inflammasome-driven IL-1 beta release. THP-1 LPS/ATP IL-1B secretion, AlphaLISA, 16 h; hits give low values. activity change, % at 57.5 µM. 360,000 compounds, 4.7% hits; in the data active = activity change below about -50%; inconclusive = mostly about -30% to -49%
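Secreted IL-1B measured by AlphaLISA bead assay after 16 h compound exposure of THP-1 cells; compounds (final up to 57.5 uM) added 1 h before LPS (250 ng/mL) and ATP (1.25 mM) stimulation; lower signal means less secretion.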
RORgamma inh = inhibitors of mouse ROR gamma transcriptional activity; P51450; Drosophila S2 Gal4-RORgamma UAS-luciferase reporter, 20 h; Potency, µM (series often up to 53.6 µM), inactives show top-dose activity change, negative = inhibition, hits mostly inhibitors; 310,000 compounds, 5.4% hits; AID 2551; also: potency is read from the fitted curve at half-maximal effect; nearly all actives have a fitted effect of over 60% in size
Target sequence (P51450 whole entry, looked up, the tested form may be a part): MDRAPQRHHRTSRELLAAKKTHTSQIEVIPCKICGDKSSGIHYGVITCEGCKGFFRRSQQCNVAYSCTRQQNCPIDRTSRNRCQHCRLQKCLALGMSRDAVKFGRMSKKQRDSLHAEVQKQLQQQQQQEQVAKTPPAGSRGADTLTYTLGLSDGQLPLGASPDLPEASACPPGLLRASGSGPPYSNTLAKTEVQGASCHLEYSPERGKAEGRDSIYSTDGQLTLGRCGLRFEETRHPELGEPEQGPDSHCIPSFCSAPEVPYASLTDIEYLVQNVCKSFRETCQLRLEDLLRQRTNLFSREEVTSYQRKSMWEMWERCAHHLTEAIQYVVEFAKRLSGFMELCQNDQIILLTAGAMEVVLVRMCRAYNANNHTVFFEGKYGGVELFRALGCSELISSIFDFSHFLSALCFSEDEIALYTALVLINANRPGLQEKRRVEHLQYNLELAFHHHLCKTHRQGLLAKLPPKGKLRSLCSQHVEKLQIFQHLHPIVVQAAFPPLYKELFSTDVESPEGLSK
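Read-out: Photinus luciferase luminescence; inhibitors lower reporter signal. Insect Schneider cells with Gal4-ROR gamma fusion under metallothionein promoter, UAS reporter; 700 uM final copper sulfate induction, 20 hr, ambient temperature.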
TDP1 cell noCPT = qHTS for Inhibitors of human tyrosyl-DNA phosphodiesterase 1 (TDP1): qHTS in cells in absence of CPT; DT40 Tdp1-/- hTDP1 cells, no CPT, ATP luminescence, 48 h; Potency, µM (titrated, usually from 46.2 µM), for the others: at the highest dose activity change, negative = growth inhibition, most hits filed as inhibitors; 420,000 compounds, 15% hits; also: potency is read from the fitted curve at half-maximal effect; nearly all actives have a fitted effect of over 55% in size
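A cellular qHTS used chicken DT40 cells lacking endogenous Tdp1 but carrying stably transfected human TDP1. Compounds were applied without camptothecin, and cell growth kinetics were judged by ATP-dependent luminescence after ≥48 hr.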
* marks the source's active call; other numbers are inactive results; ? = inconclusive; / = no result given; ! = not confirmed by another sample. Unless noted, calls follow the shape of the dose curve; as a rule, active = well fitted curve in the direction sought with a large enough effect; inconclusive = small, poorly fitted or top-dose-only effect, or another doubt; inactive = no such curve, though single readings can be large; an effect the other way counts as inactive or inconclusive. % is scaled to controls: 0 for no effect and ±100 for the full control effect.

SMILES	ELG1 repair inh	VP16 counter	DT40 TDP1 CPT	IL1B secr inh	RORgamma inh	TDP1 cell noCPT
CCc1nc2ccc(C(=O)N3CCN(C(=O)c4ccco4)CC3)cn2c1N(C)C(=O)COc1ccccc1	/	/	-0.3%	-21.2	/	2.4%
Cc1ccc(Cl)cc1NC1=NC(=S)N(C(C)C)C12CCCCC2	-21.3%	3.55µM*	?	-23.3	2.82µM*	18.4µM*
COc1ccc(S(=O)(=O)N2CCOC23CCN(C(=O)c2ccccc2OC)CC3)cc1	3.3%	/	13.1%	-16.1	/	-25.8%
COc1ccc(C(=O)CC2(O)C(=O)N(CCc3ccccc3)c3ccc(Br)cc32)cc1OC (centres undefined)	/	/	16.4µM*	/	/	?
CCC(C)c1ccc(S(=O)(=O)N2CCN(C(=O)COc3ccc4c(C)cc(=O)oc4c3)CC2)cc1 (centres undefined)	8.2µM*	-11.7%	?	-13.4	-5.4%	14.6µM*
O=[N+]([O-])c1ccc2c(c1)c1ccccc1n2CCO	1.9%	-1.1%	9.0%	/	12.4%	?
COc1ccc(N2CCN(C(c3ccc(C)cc3)c3nnnn3C(C)(C)C)CC2)cc1 (centres undefined)	/	/	?	/	/	14.1µM*
C/C(=N\NC(=O)c1ccc(N2CCCC2=O)cc1)c1ccccc1	?	28.7%	-8.3%	25.8	10.2%	-22.7%
COc1ccc(-c2csc(NC(C)c3nc4cc(Cl)c(N5CCCCC5)cc4n3CCOCCO)n2)cc1 (centres undefined)	/	/	13µM*	-23.5	/	?
CC(C)c1ccc(N2C=Nc3ccc(C(C)C)cc3C2)cc1	-9.5%	?	?	-96.9*	7.94µM*	?
Cc1ccc(OCCNC(=O)c2ccc(C)cc2)cc1	?	7.2%	1.5%	0.0	2.5%	13.6%
O=C(NCc1ccccc1)C1C(=O)Nc2ccccc2C(=O)N1c1ccc2c(c1)OCCO2 (centres undefined)	/	/	-5.0%	-18.1	/	-27.9%
CCCCSCCCNC(=O)C1CCC(CNS(=O)(=O)c2ccccc2)CC1 (centres undefined)	?	-23.7%	16.4µM*	-0.8	43.5%	?
Cc1ccc(S(=O)(=O)N2[C@@H](c3cccc(Cl)c3)C(C(=O)OC(C)(C)C)=CC[C@H]2c2cccc(Cl)c2)cc1	/	/	9.2µM*	6.4	/	11.6µM*
COc1ccc(CCNC(=O)Nc2ccc3c(c2)c(=O)n(C)n3CC=C(C)C)cc1OC	/	/	?	3.2	/	?
CCN1C(C(=O)c2ccccc2)=C(OC(=O)c2ccc(OC)cc2)c2ccccc2S1(=O)=O	/	/	4.61µM*	/	/	6.51µM*
Cc1cc(=O)oc2ccc(OCC(=O)N3CCC(C)CC3)cc12	?	9.5%	?	-11.8	40.0%	25.9µM*
O=C(NCCCc1nc2ccccc2n1Cc1ccccc1)C1CCCCC1	/	/	18.4µM*	/	/	16.4µM*
Cc1noc(C)c1CSCC(=O)Nc1ccccc1N1CCCCC1	-15.7%	/	/	/	/	/
CCOc1ccc(CCNC(=O)Cn2c(-c3cccs3)cc3cc(F)ccc32)cc1OCC	/	/	11.6µM*	/	/	13µM*
CCCCN(C=O)c1c(CC)nc2c(OCc3ccc(Cl)cc3)cccn12	/	/	18.4µM*	-50.7*	/	23.1µM*
CCC(=O)CC	/	-1.6%	/	/	-4.0%	/
Nc1ncnc2c1ncn2[C@@H]1O[C@H](CNCc2ccc(-c3cc(C(F)(F)F)ccc3Cl)o2)[C@@H](O)[C@H]1O	-17.2%	/	?	-11.9	/	?
CC(CN1CCN(CC(C)C(=O)c2ccccc2)CC1)C(=O)c1ccccc1 (centres undefined)	/	/	?	1.8	/	-18.0%
CCCCC[n+]1ccn(C2=C([O-])c3ccccc3C(=O)/C2=N\S(=O)(=O)c2ccc(Cl)cc2)c1	-10.1%	3.5%	4.61µM*	106.8	-24.6%	2.91µM*
SMILES	ELG1 repair inh	VP16 counter	DT40 TDP1 CPT	IL1B secr inh	RORgamma inh	TDP1 cell noCPT
COc1cccc(Cc2nc3cccnc3n2C2CCN(Cc3ccc(C)s3)CC2)c1	/	/	-4.3%	/	/	-0.8%
FC(F)(F)c1cc(-c2ccc(Cl)cc2)nc2ncnn12	1.1%	3.4%	-12.4%	-12.4	-3.9%	2.0%
O=C(CCCl)Nc1nc2c(s1)CCc1ccccc1-2	22.4%	-11.0%	13µM*	-97.6*	-36.3%	5.8µM*
NC(=O)c1sc2nc3c(c(-c4cccnc4)c2c1N)CCC3	?	1.5%	?	65.1	?	-9.4%
COc1cccc(/C=C/C(=O)OCC(=O)NCC2CCCCC2)c1OC	7.4%	/	-16.7%	8.6	/	14.8%
Cc1ccc(N(CCC#N)C(=O)CCl)cc1C	18.4µM*	-25.9%	?	-97.9*	?	7.31µM*
COCCn1c(SCC(=O)c2ccc(Cl)cc2)nnc1C(C)C	2.5%	11.3%	?	13.2	-20.1%	20.6µM*
N#Cc1ccccc1CSc1nc(N)cc(N)n1	-1.2%	-18.4%	-5.5%	21.9	26.0%	-8.3%
Cc1c2cnn(-c3ccccc3)c(=O)c2c(C)n1CCCC(=O)Nc1cc(F)ccc1F	/	/	-13.6%	/	/	?
FC(F)Oc1ccc(-c2c[n+]3c(n2-c2ccccc2)CCCCC3)cc1	-8.3%	-0.6%	2.06µM*	?	9.2%	1.46µM*
CCOC(=O)c1ccc(CN(Cc2ccc(C)cc2)S(=O)(=O)c2ccc(F)c(C(=O)Nc3ccc(C)c(F)c3)c2)cc1	/	/	-6.2%	/	/	-16.9%
O=C(CCn1c(=O)c2cccn2c2ccccc21)Nc1ccc(F)cc1	-19.7%	3.5%	?	46.3	35.2%	11.6µM*!
CC(C)(C)OC(=O)C1=CC[C@@H](c2ccc(Cl)c(Cl)c2)N(S(=O)(=O)c2ccc(F)cc2)[C@H]1c1cccc(F)c1	/	/	?	2.8	/	14.6µM*
